# High-throughput results (PubChem BioAssay)
# S1P4 ag: activates the human S1P4 receptor | S1P4-expressing cell line, agonist reporter assay | O95977 | activation, % at 4.98 µM | 0.35% of 220,000 active; in the data active means activation above about 11%
# Target sequence (O95977 whole entry, looked up): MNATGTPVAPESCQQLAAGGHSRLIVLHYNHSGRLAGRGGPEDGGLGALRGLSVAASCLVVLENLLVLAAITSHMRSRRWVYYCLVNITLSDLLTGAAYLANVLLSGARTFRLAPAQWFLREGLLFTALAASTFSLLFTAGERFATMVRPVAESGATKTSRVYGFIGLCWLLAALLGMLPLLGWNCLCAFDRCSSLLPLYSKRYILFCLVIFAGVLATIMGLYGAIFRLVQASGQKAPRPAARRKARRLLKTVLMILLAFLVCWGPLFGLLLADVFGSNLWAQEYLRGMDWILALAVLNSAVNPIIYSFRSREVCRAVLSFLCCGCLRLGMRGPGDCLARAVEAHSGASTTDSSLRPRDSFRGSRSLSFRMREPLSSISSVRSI
# S1P3 antagonist: S1P3 (human) receptor antagonism; AID 485; CHO S1P3 NFAT-BLA reporter, FRET fluorescence, antagonist mode; Q99500; inhibition, % at 4.98 µM; 0.27% of 170,000 active;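 active means inhibition above the plate cutoff, the mean inhibition of test wells on that plate plus 3 SD, cut at about 28% in these data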;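 further: cells challenged with S1P at its EC80 of 0.8 µM; blue over green emission ratio from cleaved BLA substrate after 4 h stimulation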
# Pf gamet viab: inhibitors of late stage P. falciparum gametocyte viability. P. falciparum stage V gametocytes, ATP luminescence, 24 h. inhibition, % at 10.9 µM. 0.065% of 150,000 active. AID 743093;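 active means inhibition above the mean plus 3 SD of compounds within the control limits, set per campaign, cut at about 38% in these data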
# EP2 antag: blocks the human prostaglandin E2 receptor EP2; inhibition, % at 25 µM; 0.52% of 260,000 active; C6 glioma cells expressing human EP2, cAMP TR-FRET; cells stimulated with saturating PGE2; P43116;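 active means percent inhibition above 40 after rounding to a whole number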;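 further: rat C6 glioma host cells with rolipram phosphodiesterase inhibitor present; the protocol text gives 20 µM as final concentration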
# S1P4 antagonist: human S1P4 receptor antagonism. AID 1510. inhibition, % at 4.98 µM. O95977. 0.26% of 220,000 active. S1P4-expressing cells, antagonist mode, reporter read-out; in the data active means inhibition above about 29%
# EP2 modulator: modulates human prostaglandin E2 receptor EP2 signaling | P43116 | EP2-expressing cells, cAMP HTRF FRET, PGE2 co-stimulation | induction, % at 25 µM | 0.83% of 260,000 active | AID 940;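 active means compounds whose cAMP rise, as percent of the full-agonist control response, exceeds 60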;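 further: rat C6 glioma line stably carrying human EP2 under a CMV promoter; the protocol text gives 20 µM as final concentration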
# S1P4 agonist cf: confirmation of human S1P4 receptor agonists. shares compounds with S1P4 ag. S1P4 agonist cell-based reporter assay. activation, % at 4.98 µM. 7% of 740 active. AID 1523; in the data active means activation above about 12%
# S1P1 agonist: human S1P1 agonism as S1P4 agonist counter-screen | shares compounds with S1P4 ag | S1P1 agonist cell-based assay, activation | activation, % at 4.98 µM | 4% of 740 active | AID 1563; in the data active means activation above about 21%
# S1P4 antag cf: human S1P4 antagonism, confirmation; shares compounds with S1P4 antagonist; S1P4-expressing cell line, antagonist mode, reporter read-out; inhibition, % at 4.98 µM; 71% of 520 active; AID 1524; in the data active means inhibition above about 30%
# S1P1 antag: counter-screen for S1P4 antagonists: antagonists of human S1P1. shares compounds with S1P4 antagonist. cell-based S1P1 antagonist counterscreen, inhibition. inhibition, % at 4.98 µM. 37% of 520 active. AID 1564; in the data active means inhibition above about 40%;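 further: receptor stimulated with S1P near its EC80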
# Numbers stand for hits; . = inactive; / = no result given; ! = not confirmed by another sample. The list is not random: actives were taken first. Their share in the collection is about 1.9%.
SMILES,S1P4 ag,S1P3 antagonist,Pf gamet viab,EP2 antag,S1P4 antagonist,EP2 modulator,S1P4 agonist cf,S1P1 agonist,others
O=C(Cn1cnc2ccccc21)N1CCN(S(=O)(=O)c2ccccc2)CC1,15.1,.,.,.,.,.,.,.,
CC1CCCN(C(=O)CSc2nnc3n(CC(=O)NC(C)C)c4ccccc4n23)C1 (stereo not drawn),/,/,/,.,/,.,/,/,
CC1(C)CN=C(N(C(=O)Nc2ccccc2)c2ccccc2F)S1,.,.,.,.,.,.,/,/,
Cc1cccc2cc3c(nc12)SC(=NCC1CCCO1)N(Cc1ccco1)C3 (stereo not drawn),.,.,/,.,56,.,/,/,S1P4 antag cf=.;S1P1 antag=47
COCCOC(=O)c1c(C)oc2ccc(OC(=O)c3ccco3)cc12,.,.,.,.,.,.,/,/,
CCOc1ccc(NC(=O)CCn2c(=O)[nH]c3ccsc3c2=O)cc1,24.1,/,/,.,.,.,.,.,
Cc1ccc(Nc2c(-c3ccc(C)o3)nc3ncccn23)cc1,11,.,.,.,.,.,.,.,
C/C(N)=C(/C#N)C(=O)COC(=O)c1ccncc1,.,.,.,.,.,.,/,/,
Cn1c(-c2c(N)n(CCCc3ccccc3)c3nc4ccccc4nc23)nc2ccccc21,.,/,/,.,37,.,/,/,S1P4 antag cf=83;S1P1 antag=106
CCOC(=O)CN1C(=O)C(C)(C)Oc2ccc(C(=O)NC(C)(C)CC)cc21,27.9,.,/,.,.,.,.,.,
COc1ccc(CCNC(=O)C2CCN(Cc3nc(-c4cccc(Cl)c4)oc3C)CC2)cc1OC,.,.,/,/,30,.,/,/,S1P4 antag cf=.;S1P1 antag=.
COc1ccccc1-c1cc(C(=O)Nc2c(F)cc(F)cc2Br)no1,.,.,.,.,41,.,/,/,S1P4 antag cf=42;S1P1 antag=.
C=CCN1C(=O)CS/C1=N\S(=O)(=O)c1ccc(Cl)cc1,11.2,.,.,.,.,.,.,.,
C/C(CC1CC(COCC(C)C)OC1=O)=N\NC(N)=S (stereo not drawn),13,.,.,.,.,.,.,.,
N#Cc1cc2c(=O)n3ccccc3nc2n(-c2ccccc2Cl)c1=O,28.3,.,.,.,.,.,15.6,29.2,
COc1ccc(N=Nc2n(C)c3ccccc3[n+]2C)cc1,.,.,/,.,30,.,/,/,S1P4 antag cf=.;S1P1 antag=.
CCc1nccn1CC(=O)NC(C)c1nc(-c2ccccc2C)no1 (stereo not drawn),/,/,/,.,/,.,/,/,
COc1ccc2nc(SCC(=O)OC(C)C)c(C)cc2c1,/,/,/,.,/,.,/,/,
Nc1ncnc2c1nc(Br)n2[C@@H]1O[C@@H]2COP(=O)(O)O[C@H]2[C@H]1O,/,/,/,.,/,/,/,/,
CCOc1ccc2nc(NC(=O)Nc3ccccc3)sc2c1,.,/,/,.,.,.,/,/,
Cc1cc(C(=O)CSc2nc3ccccc3c(=O)[nH]2)c(C)n1CC1CCCO1 (stereo not drawn),53,.,.,.,.,.,.,.,
CS(=O)(=O)c1ncc(Cl)c(C(=O)Nc2ccc(N3CCOCC3)cc2)n1,.,.,/,/,31,.,/,/,S1P4 antag cf=98;S1P1 antag=81
O=C(/C=C/c1ccco1)Nc1ccccc1N1CCOCC1,20,.,/,.,.,.,.,.,
CCCn1c(SCC(=O)Nc2ccc3c(c2)CCC3)n[nH]c1=O,16,.,.,.,.,.,.,.,
C=CCN(c1ccccc1)S(=O)(=O)c1cccc(C(=O)Nc2nc3ccccc3[nH]2)c1,22.2,.,.,.,.,.,.,.,
SMILES,S1P4 ag,S1P3 antagonist,Pf gamet viab,EP2 antag,S1P4 antagonist,EP2 modulator,S1P4 agonist cf,S1P1 agonist,others
NS(=O)(=O)c1cc2c(cc1Cl)NC(c1ccccc1)NS2(=O)=O (stereo not drawn),/,/,/,.,/,.,/,/,
CC(=O)Nc1ccccc1O,.,.,/,.,.,.,/,/,
COc1cc(/C=N/N2C(=O)C3C4c5ccccc5C(c5ccccc54)C3C2=O)ccc1O (stereo not drawn),.,.,/,.,.,.,/,/,
CC1CC(C)(C)Nc2ccc(N=O)cc21 (stereo not drawn),.,.,.,.,37,.,/,/,S1P4 antag cf=50;S1P1 antag=.
CCn1c2cc(C)oc2c2cnn(CC(=O)N(Cc3ccccn3)C3CC3)c(=O)c21,/,/,/,/,/,.,/,/,
O=C(Cc1ccc(-c2ccccc2)cc1)N1CCn2c(nnc2C2CC2)C1,/,/,/,.,/,.,/,/,
O=C(CSc1nnc(NC(=O)Cc2ccccc2)s1)NCc1ccco1,17,.,.,.,.,.,.,.,
COc1cc(C2/C(=C(/O)c3ccc(Cl)cc3)C(=O)C(=O)N2CCCN(C)C)ccc1O (stereo not drawn),/,/,/,.,/,.,/,/,
CCOC(=O)N1CCN(Cc2ccc(O)c3ncccc23)CC1,.,.,.,.,.,.,/,/,
COc1ccc(C(=O)Nc2ccc(N3CCN(C(=O)c4cccs4)CC3)cc2)cc1,/,/,/,.,/,.,/,/,
CCOC(=O)c1c(NC(=O)COC)sc(C)c1C,.,/,/,.,.,.,/,/,
CC(C)(C)C(=O)Cn1c(=O)n(-c2ccc(F)cc2F)c(=O)c2sccc21,95,.,.,.,.,.,.,.,
COc1ccc(OC)c2[nH]c(C(=O)N3CCC4(CC3)NC(=O)c3ccccc3O4)cc12,/,/,/,.,/,.,/,/,
O=C(/C=C/c1ccccc1[N+](=O)[O-])c1ccccc1Br,.,.,.,.,36,.,/,/,S1P4 antag cf=79;S1P1 antag=.
O=C(CSCc1nc2sc3c(c2c(=O)[nH]1)CCCC3)Nc1ccccc1Cl,/,/,/,.,/,.,/,/,
COCCCNC(=O)c1sc2ccccc2c1Cl,/,/,/,.,/,.,/,/,
OC[C@H]1O[C@@H](n2cnc3c(Nc4ccccc4)ncnc32)[C@H](O)[C@@H]1O,.,.,/,.,.,.,/,/,
CC(=O)Nc1ccccc1C(=O)C(=O)O,13,/,/,.,.,.,.,.,
COC(=O)CSc1cnc2ccccc2n1,.,/,/,.,.,.,/,/,
COc1cc2c3nnc(-c4ccc(F)cc4)c-3cn(Cc3ccccc3)c2cc1OC,.,/,/,.,41,.,/,/,S1P4 antag cf=85;S1P1 antag=120
O=C(Nc1ccccc1)c1nnsc1S(=O)c1ccc(Cl)cc1 (stereo not drawn),.,/,.,142,49,.,/,/,S1P4 antag cf=111;S1P1 antag=.
N#CC(C#N)=C1C=CC=CN1/C(=C\c1ccco1)C(=O)c1ccccc1,.,.,.,.,66,.,/,/,S1P4 antag cf=116;S1P1 antag=119
Cc1cc(C(=O)COC(=O)CCc2nc3ccccc3c(=O)[nH]2)c(C)n1CC1CCCO1 (stereo not drawn),.,.,/,.,.,.,/,/,
C=CCOC(=O)C1=C(C)OC(N)=C(C#N)C1c1cc2c(C)ccc(C)c2[nH]c1=O (stereo not drawn),/,/,/,.,/,.,/,/,
COc1ccc(NC(=O)CSc2ncnc3c2cnn3-c2ccc(C)c(C)c2)cc1,/,/,/,.,/,.,/,/,
Cc1cc(C)nc(/N=C(\N)Nc2cccc([N+](=O)[O-])c2)n1,12,.,.,.,.,.,.,.,
